Inconclusive results are not listed. Active and inactive are the calls of the source. The calls were made as follows, unless noted: active = hit-call score of the fitted dose curve at least 0.9, where 1 is the maximum; inactive = score below 0.9.

Results on 6 compounds are retold here after PubChem BioAssay (EPA / NIEHS).

Experiment [1] is described as follows: CCTE_Shafer_MEA_acute_burst_duration_mean: CCTE's Neural Acute Assay for Mean Burst Duration, Shafer Lab (AID 2284014).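 Also: hits are decreases in mean burst duration relative to DMSO controls.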 An outline of the steps: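 Acute exposure of mature rat cortical networks (DIV 13 or 15) grown on microelectrode arrays to 0.03-40 uM compound. Mean burst duration compared with the 40-min pre-dose baseline over a 40-min post-dose recording at 37 C.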

Experiment [2] can be described thus: CCTE_Shafer_MEA_acute_per_burst_spike_number_mean: CCTE's Neural Acute Assay for Average Number of Spikes Per Burst, Shafer Lab (AID 2284015).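 Also: hits are decreases in mean spikes per burst versus baseline.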 In outline: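 Rat primary cortical neurons on 48-well MEAs (DIV 13 or 15) were treated with 0.03-40 uM compound at 37 C. Mean spikes per burst over 40 min were recorded before and after exposure and expressed as percent change from baseline, relative to DMSO.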

Experiment [3] can be described thus: CCTE_Shafer_MEA_acute_interburst_interval_mean: CCTE's Neural Acute Assay for Mean Interburst Interval, Shafer Lab (AID 2284016).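 Also: percent change of mean interburst interval versus each well's own pre-dose baseline; curves fitted for decrease in interburst interval relative to DMSO.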 In outline:
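Rat primary cortical neurons on 48-well MEAs at DIV 13 or 15 were exposed acutely to 0.03-40 uM. Spikes detected at 8x rms noise, 37 C. Mean interburst interval from 40 min recordings expressed as percent change from 40 min pre-treatment baseline.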

Experiment [4] can be described thus: CCTE_Shafer_MEA_acute_burst_percentage_mean: CCTE's Neural Acute Assay for Percentage of Spikes in a Burst, Shafer Lab (AID 2284017).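 As to AC50: curve fitted for loss of signal so potency reflects decreased burst percentage.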 An outline of the steps:
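Primary rat cortical neurons on 48-well MEA plates, treated on DIV 13 or 15 at 0.03-40 uM. Spikes detected at 8x rms noise at 37C; percent change from 40-min baseline to 40-min post-dose recording, fitted versus DMSO.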

Experiment [5] can be described thus: CCTE_Shafer_MEA_acute_burst_percentage_std: CCTE's Neural Acute Assay for Standard Deviation of Burst Percentage, Shafer Lab (AID 2284018).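 Also: fitted in the negative direction so actives lower burst percentage SD.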 In outline:
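Primary rat cortical neurons on 16-electrode MEA wells were recorded 40 min at baseline (DIV 13 or 15), then 40 min after compound (0.03-40 uM), at 37 C. Well value is SD across electrodes of spikes-in-bursts/total spikes; endpoint is percent change, DMSO-referenced.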

The nature of experiment [6]: CCTE_Shafer_MEA_acute_per_network_burst_spike_number_mean: CCTE's Neural Acute Assay for Average Number of Spikes in a Network Burst, Shafer Lab (AID 2284019).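 As to AC50: curve fitted for loss of signal so actives reduce spikes per network burst.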 In outline: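 Acute exposure of rat primary cortical networks (DIV 13/15) on MEAs; adaptive spike detection at 8x rms noise, 37 C. Percent change in spikes per network burst after 40 min with compound (0.03-40 uM), negative direction vs DMSO.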

Experiment [7] can be described thus: CCTE_Shafer_MEA_acute_per_network_burst_spike_number_std: CCTE's Neural Acute Assay for Standard Deviation of Number of Spikes in a Network Burst, Shafer Lab (AID 2284020).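 Also: fitted for decrease in spike-number SD versus DMSO so actives lower it.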 In outline: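 Acute MEA exposure, rat cortical neurons, 0.03-40 uM. Per-well % change versus own baseline; DMSO as negative control.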
Experiment [8] is described as follows: CCTE_Shafer_MEA_acute_per_network_burst_electrodes_number_mean: CCTE's Neural Acute Assay for Mean Number of Electrodes in a Network Burst, Shafer Lab (AID 2284021).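 Also: curves fitted for decreases only so hits reduce electrodes per burst.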 In outline:
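Rat primary cortical neurons on 48-well MEAs, DIV 13 or 15, were treated at 0.03-40 uM. Spikes were detected at 8x rms noise and recorded at 37 C. The mean electrodes per network burst in a 40 min exposure recording was expressed as percent change from a 40 min baseline.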

Experiment [9] in a line: CCTE_Shafer_MEA_acute_network_burst_percentage: CCTE's Neural Acute Assay for Percentage of Network Bursts, Shafer Lab (AID 2284022).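 Also: curves fitted for loss so actives lower network burst percentage.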 In outline:
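Rat primary cortical neuron networks on 48-well MEA plates, DIV 13 or 15, treated acutely with compound (0.03-40 uM, at least three wells). Percent of spikes within network bursts compared between 40-min recordings before and during exposure at 37 C, expressed as percent change.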

Experiment [10] is described as follows: CCTE_Shafer_MEA_acute_cross_correlation_area: CCTE's Neural Acute Assay for Area of Cross Correlation, Shafer Lab (AID 2284024).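 Also: curves fitted for loss of cross-correlation area so actives lower synchrony.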 In outline:
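Rat primary cortical neurons on 48-well MEA, DIV 13 or 15; compounds 0.03-40 uM. Baseline and post-exposure 40 min recordings at 37 C; percent change in area under pooled inter-electrode cross-correlation near zero lag, relative to DMSO.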

Experiment [11] in a line: CCTE_Shafer_MEA_acute_synchrony_index: CCTE's Neural Acute Assay for Synchrony, Shafer Lab (AID 2284027).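 Also: network synchrony index of spontaneous spiking in primary rat cortical neurons on MEAs; fitted for loss of signal so actives lower synchrony relative to DMSO.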 In outline: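 Rat cortical cultures, DIV 13/15; spikes detected at 8x rms noise, 300-5000 Hz band-pass. Compound 0.03-40 uM, ≥3 wells; 40-min pre- and post-exposure recordings, 37 C. Readout: % change in synchrony index; loss-of-signal fit vs DMSO.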
The nature of experiment [12]: CCTE_Shafer_MEA_dev_firing_rate_mean: CCTE's Neural Network Formation Assay for Mean Firing Rate, Shafer Lab (AID 2284031). An outline of the steps: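 Read-out: spike count/recording length, averaged over active electrodes, then AUC across days 5, 7, 9, 12. Rat cortical cultures on MEA; continuous 12-day exposure, media and treatment renewed DIV 5, 9; DMSO baseline.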

Experiment [13] in a line: CCTE_Shafer_MEA_dev_per_burst_spike_percent: CCTE's Neural Network Formation Assay for Percent of Spikes in a Burst, Shafer Lab (AID 2284032).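 Also: fitted as a decrease in burst spike percentage below DMSO baseline.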 In outline: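 Value is trapezoidal AUC over recordings on days 5, 7, 9 and 12 of the well-mean fraction of spikes falling in single-electrode bursts; rat cortical cultures exposed continuously from plating, treatment renewed DIV 5 and 9, fitted downward against DMSO.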

The nature of experiment [14]: CCTE_Shafer_MEA_dev_active_electrodes_number: CCTE's Neural Network Formation Assay for Number of Active Electrodes, Shafer Lab (AID 2284040; active = hit-call score of the fitted dose curve at least 0.9, where 1 is the maximum;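 also: potency for loss of active electrodes versus DMSO so lower counts are hits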). An outline of the steps: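 Developing rat cortical networks on MEAs, exposed DIV 0–12. Value is the AUC of active-electrode counts (≥5 spikes/min) from days 5, 7, 9, 12, relative to DMSO.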
Experiment [15] in a line: CCTE_Shafer_MEA_dev_burst_rate: CCTE's Neural Network Formation Assay for Burst Rate, Shafer Lab (AID 2284042). In outline: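 Primary rat cortical neurons on PEI-coated 48-well MEA plates (laminin added with cells at plating) (16 electrodes/well), exposed from plating to day 12, dosing renewed at DIV 5 and 9. Burst rate averaged over active electrodes, recorded DIV 5, 7, 9, 12, summarized as AUC; loss versus DMSO.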

Experiment [16] is described as follows: CCTE_Shafer_MEA_dev_bursting_electrodes_number: CCTE's Neural Network Formation Assay for Number of Bursting Electrodes, Shafer Lab (AID 2284043; active = hit-call score of the fitted dose curve at least 0.9, where 1 is the maximum;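 also: potency is for loss of bursting electrodes relative to DMSO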). An outline of the steps: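 Counted: electrodes with burst rate ≥1 per 2 min in each well. Cells: primary rat cortex, 1.5 x 10^5/well, on 16-electrode MEA wells. Exposure: DIV 0–12, compound renewed DIV 5 and 9. Recording days 5, 7, 9, 12; AUC vs DMSO baseline.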

A short description of experiment [17]: CCTE_Deisenroth_AIME_384WELL_CTox_Active: Cytotoxicity Assessment (CTOX) in CCTE's 384-well Estrogen Receptor Transactivation Assay with AIME metabolic competence (metabolism positive), Deisenroth Lab (AID 2284037; active = hit-call score of the fitted dose curve at least 0.9, where 1 is the maximum;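 also: chemicals first conditioned 2 h by alginate-bound induced rat liver S9 before cells; activity means signal loss indicating cell death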). An outline of the steps:
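VM7Luc4E2 breast cells received medium pre-incubated 2 h with chemical over alginate microspheres holding induced male Sprague Dawley rat liver S9; viability read 24 h later by protease-substrate fluorescence. Loss of signal, bidirectional fit, 0.002–200 uM.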

Experiment [18] is described as follows: CCTE_Deisenroth_AIME_384WELL_CTox_Inactive: Cytotoxicity Assessment (CTOX) in CCTE's 384-well Estrogen Receptor Transactivation Assay without AIME metabolic competence (metabolism negative), Deisenroth Lab (AID 2284039; active = hit-call score of the fitted dose curve at least 0.9, where 1 is the maximum;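 also: cell viability via live-cell protease substrate cleaved to fluorescent probe; cells exposed 24 h to medium preincubated 2 h with alginate-water beads without S9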). In outline:
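VM7Luc4E2 cells, metabolism-negative arm: test chemicals (0.002–200 uM, 10 points) pre-incubated 2 h with alginate-water microspheres, then medium transferred to cells for 24 h. Viability read as protease-substrate cleavage to fluorescent probe; loss-of-signal, bidirectional fitting.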

What is called AC50 is the midpoint of the concentration-response curve, whichever way the signal moves. With `CC(C)(C)c1ccccc1O`, the compound was called inactive in experiment [1], in experiment [2], in experiment [3], in [6], in experiment [7] and in experiment [8]. Moreover, the compound was classed as inactive in experiment [9] and in [10]. The AC50 in experiment [4] is 20 µM (active); in experiment [5], 31.8 µM (active); in [11] it was 20 µM (active).

Take `CC1(C)[C@H](C(=O)O[C@H](C#N)c2cccc(Oc3ccccc3)c2)[C@@H]1/C=C(\Cl)C(F)(F)F`: the AC50 in experiment [1] was 0.761 µM (active); in [2] it was 0.679 µM (active); in experiment [3], 1.29 µM (active); in experiment [4], 0.841 µM (active); in experiment [6], 0.553 µM (active); in experiment [7], 0.427 µM (active). The AC50 in experiment [8] was 0.818 µM (active); in experiment [9], 0.551 µM (active); in experiment [10], 0.0359 µM (active); in experiment [11], 0.45 µM (active); in experiment [13], 22.7 µM (active); in experiment [14] it was 12.9 µM (active). The AC50 in experiment [16] was 12.9 µM (active). The call in experiment [5], in experiment [12] and in experiment [15] was inactive.

As to `CCCCCCCCCCCCc1cccc(S(=O)(=O)O)c1`, the compound was called inactive in experiment [1], in [2], in experiment [3], in experiment [4], in experiment [5] and in experiment [6]. For the same compound, the result in [7], in experiment [8], in experiment [9], in [10], in experiment [11] and in experiment [17] was inactive. In addition, the call in experiment [18] was inactive.

As to `CN(C)C(=S)S`, the call in experiment [1], in experiment [2], in experiment [3], in experiment [4], in experiment [5] and in experiment [6] was inactive. The call in experiment [7], in experiment [8], in [9], in [10], in [11] and in [18] was inactive.

As for `Oc1cc(Cl)c(Cl)cc1Cl`, the outcome in [1], in [2], in [3], in experiment [6], in [7] and in experiment [8] was inactive. Also, the compound was called inactive in experiment [9], in experiment [10] and in experiment [18]. Moreover, the AC50 in experiment [4] was 36.5 µM (active); in experiment [5], 32.6 µM (active); in experiment [11], 30.5 µM (active); in [17], 100 µM (active).

As to `Oc1ccc(Cc2ccc(O)cc2)cc1`, the result in [1], in [3], in experiment [4], in experiment [5], in [6] and in experiment [7] was inactive. Further, the outcome in experiment [8], in experiment [9] and in experiment [11] was inactive. Besides, the concentration at half-maximal activity (AC50) in [2] is 25.3 µM (active); in [10] it was 0.00164 µM (active).
